Values joined by “and” are separate entries in the source; they are usually repeats but may differ in a detail not shown here. Equal values may be shown once. Active and inactive are the calls of the source.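 The calls were made as follows, unless noted: active = normalized viability below 100% at a tested concentration; inactive = the rest.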

A short description of one experiment: survival rescue of mitochondrial mutant cells in low glucose, primary screen, MELAS cybrids, Rieske KO mouse fibroblasts, CellTiter-Glo (AID 1508586;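 active = mean z-score across replicates of 1.96 or higher in either the MELAS or the Rieske mutant cell line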;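 also: z relative to plate mean and SD of compound and empty wells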). The note with it: MELAS cybrid survival, CellTiter-Glo 48 h, stronger effect = higher value.
Regarding `Cc1cc(Nc2cc(CN3CCOCC3)c3nc(C)c(Cc4ccc(Cl)cc4F)n3n2)n[nH]1`, the z-score is -0.366 (inactive).
Consider `CC1(C)CNc2cc(NC(=O)c3cccnc3NCc3ccncc3)ccc21`, for which the z-score is -0.604 (inactive).
Regarding `O=C(Nc1ccccc1-c1cn2c(CN3CCNCC3)csc2n1)c1cnc2ccccc2n1`, the z-score was -0.642 (inactive).
On the same count and under the same terms, to `N#Cc1c(NC(=O)c2cccc3ccccc23)sc2c1CCCC2` belongs -0.44 (inactive) and 1.09 (inactive).
For the compound `COc1cccc2cc(-c3nc(C4CCC(C(=O)O)CC4)n4ncnc(N)c34)[nH]c12` (stereo not drawn), the z-score is 4.23 (active).
Regarding `CC(C)c1cc(C(C)C)c(CC(=O)NS(=O)(=O)Oc2c(C(C)C)cccc2C(C)C)c(C(C)C)c1`, the z-score was -0.406 (inactive).
As for `CC1(C)CCC2=C(O1)c1ccccc1C(=O)C2=O`, the z-score was 1.23 (inactive).
On to `Nc1nc(Nc2ccc(S(N)(=O)=O)cc2)nn1C(=O)c1c(F)cccc1F`, for which the z-score is -0.135 (inactive).
On to `Cc1ccc(F)c(NC(=O)Nc2ccc(-c3cccc4[nH]nc(N)c34)cc2)c1`, for which the z-score was -0.438 (inactive).
On to `Cc1ncc(-c2ccnc(Nc3ccc(S(C)(=O)=O)cc3)n2)n1C(C)C`, for which the z-score is 1.7 (inactive).
On the same count and under the same terms, with `N#CCNC(=O)c1ccc(-c2ccnc(Nc3ccc(N4CCOCC4)cc3)n2)cc1` the figure was 5.22 (active).
Turning to `COC(=O)c1ccc2c(C(=Nc3ccc(N(C)C(=O)CN4CCN(C)CC4)cc3)c3ccccc3)c(O)[nH]c2c1`, the z-score is -0.457 (inactive).
With `COc1cc2nccc(Oc3ccc(NC(=O)Nc4cc(C)on4)c(Cl)c3)c2cc1OC`, the z-score was -0.36 (inactive).

Still in this experiment, the particulars now being: Rieske KO mouse fibroblast survival, CellTiter-Glo 72 h.
Regarding `Cc1cc(Nc2cc(CN3CCOCC3)c3nc(C)c(Cc4ccc(Cl)cc4F)n3n2)n[nH]1`, the z-score is -1.27.
In turn, `CC1(C)CNc2cc(NC(=O)c3cccnc3NCc3ccncc3)ccc21` yielded a z-score of 0.896.
Consider `O=C(Nc1ccccc1-c1cn2c(CN3CCNCC3)csc2n1)c1cnc2ccccc2n1`, for which the z-score turned out to be 0.327.
Consider `N#Cc1c(NC(=O)c2cccc3ccccc23)sc2c1CCCC2`, for which the z-score was 0.237 and -1.54.
On the same count and under the same terms, to `COc1cccc2cc(-c3nc(C4CCC(C(=O)O)CC4)n4ncnc(N)c34)[nH]c12` (stereo not drawn) belongs -0.621; to `CC(C)c1cc(C(C)C)c(CC(=O)NS(=O)(=O)Oc2c(C(C)C)cccc2C(C)C)c(C(C)C)c1`, 0.969.
`CC1(C)CCC2=C(O1)c1ccccc1C(=O)C2=O`: the z-score is -4.3.
The compound `Nc1nc(Nc2ccc(S(N)(=O)=O)cc2)nn1C(=O)c1c(F)cccc1F` gave a z-score of -1.32.
Same read-out and setting: to `Cc1ccc(F)c(NC(=O)Nc2ccc(-c3cccc4[nH]nc(N)c34)cc2)c1` belongs 0.36.
The same measure, in the same setting: to `Cc1ncc(-c2ccnc(Nc3ccc(S(C)(=O)=O)cc3)n2)n1C(C)C` belongs -2.84.
On to `N#CCNC(=O)c1ccc(-c2ccnc(Nc3ccc(N4CCOCC4)cc3)n2)cc1`, for which the z-score is -1.38.
In turn, `COC(=O)c1ccc2c(C(=Nc3ccc(N(C)C(=O)CN4CCN(C)CC4)cc3)c3ccccc3)c(O)[nH]c2c1` yielded a z-score of -1.1.
With `COc1cc2nccc(Oc3ccc(NC(=O)Nc4cc(C)on4)c(Cl)c3)c2cc1OC`, the z-score came to 0.933.

Another experiment is described as follows: ovarian cancer cell viability with rucaparib, profiling panel, oncology-focused library, rucaparib conditional (AID 1508598). The settings on record: patient-derived ovarian cancer cells, CellTiter-Glo viability, 144 h; at 0.000305 µM; OCI-C5x cells; with rucaparib 10 µM; stronger effect = lower value; 100% = cells with rucaparib alone. On the technique in general: In ATP-based viability assays light output follows the ATP content of the culture.
Consider `CC1(C)CNc2cc(NC(=O)c3cccnc3NCc3ccncc3)ccc21`, for which the viability – broadly, a read-out of living cells in per cent, often relative to untreated cells – is 121% (inactive).
Regarding `O=C(Nc1ccccc1-c1cn2c(CN3CCNCC3)csc2n1)c1cnc2ccccc2n1`, the viability is 102% (inactive).
With `Cc1cnc(NC(=O)Nc2cc(Br)c(C)cc2OC[C@@H]2CNCCO2)cn1`, the viability was 111% (inactive).
As to `N#Cc1c(NC(=O)c2cccc3ccccc23)sc2c1CCCC2`, the viability is 117% (inactive).
As for `COc1ccc(-c2ccc3c(N4CCOC[C@@H]4C)nc(N4CCOC[C@@H]4C)nc3n2)cc1CO`, the viability is 112% (inactive).
Take `Nc1nc(Nc2ccc(S(N)(=O)=O)cc2)nn1C(=O)c1c(F)cccc1F`: the viability was 95% (active).
Turning to `Cc1ccc(F)c(NC(=O)Nc2ccc(-c3cccc4[nH]nc(N)c34)cc2)c1`, the viability is 110% (inactive).
`COc1ccc(-c2ccc3c(N4CCOCC4)nc(N4C[C@@H](C)O[C@@H](C)C4)nc3n2)cc1CO`: the viability was 118% (inactive).
With `N#CCNC(=O)c1ccc(-c2ccnc(Nc3ccc(N4CCOCC4)cc3)n2)cc1`, the viability was 109% (inactive).
As to `COC(=O)c1ccc2c(C(=Nc3ccc(N(C)C(=O)CN4CCN(C)CC4)cc3)c3ccccc3)c(O)[nH]c2c1`, the viability was 119% (inactive).
Consider `COc1cc2nccc(Oc3ccc(NC(=O)Nc4cc(C)on4)c(Cl)c3)c2cc1OC`, for which the viability was 115% (inactive).

Still in this experiment, the particulars now being: patient-derived ovarian cancer cells, CellTiter-Glo viability, 144 h; at 0.000305 µM; OCI-C5x cells; without rucaparib; stronger effect = lower value.
Regarding `CC1(C)CNc2cc(NC(=O)c3cccnc3NCc3ccncc3)ccc21`, the viability is 126% (inactive).
Consider `O=C(Nc1ccccc1-c1cn2c(CN3CCNCC3)csc2n1)c1cnc2ccccc2n1`, for which the viability is 114% (inactive).
On to `Cc1cnc(NC(=O)Nc2cc(Br)c(C)cc2OC[C@@H]2CNCCO2)cn1`, for which the viability was 118% (inactive).
Still for that read-out and setting: with `N#Cc1c(NC(=O)c2cccc3ccccc23)sc2c1CCCC2` the figure was 105% (inactive); with `COc1ccc(-c2ccc3c(N4CCOC[C@@H]4C)nc(N4CCOC[C@@H]4C)nc3n2)cc1CO`, 106% (inactive).
Regarding `Nc1nc(Nc2ccc(S(N)(=O)=O)cc2)nn1C(=O)c1c(F)cccc1F`, the viability is 99.5% (active).
The same measure, in the same setting: with `Cc1ccc(F)c(NC(=O)Nc2ccc(-c3cccc4[nH]nc(N)c34)cc2)c1` the figure was 114% (inactive); with `COc1ccc(-c2ccc3c(N4CCOCC4)nc(N4C[C@@H](C)O[C@@H](C)C4)nc3n2)cc1CO`, 122% (inactive).
On to `N#CCNC(=O)c1ccc(-c2ccnc(Nc3ccc(N4CCOCC4)cc3)n2)cc1`, for which the viability was 113% (inactive).
As for `COC(=O)c1ccc2c(C(=Nc3ccc(N(C)C(=O)CN4CCN(C)CC4)cc3)c3ccccc3)c(O)[nH]c2c1`, the viability is 127% (inactive).
In the case of `COc1cc2nccc(Oc3ccc(NC(=O)Nc4cc(C)on4)c(Cl)c3)c2cc1OC`, the viability was 105% (inactive).

Source of the values: PubChem BioAssay.
